# APE1 inh: qHTS Assay for Inhibitors of the Human Apurinic/apyrimidinic Endonuclease 1 (APE1). AID 2517, 2012. recombinant APE1, TAMRA/BHQ-2 abasic DNA cleavage fluorescence. Potency, µM (top dose mostly 65.8 µM), without a hit: at the highest dose activity change, negative = inhibition, most hits filed as inhibitors. 0.35% of 350,000 active;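 note: plate controls were vehicle for no effect and reference inhibitor for full effect; nearly all actives have a fitted effect of over 55% in size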
#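 Quantitative HTS: incision of a TAMRA/BHQ-2 double-stranded substrate bearing a tetrahydrofuran abasic site by 0.75 nM APE1 raises fluorescence. Substrate 50 nM final, added after 15 min compound preincubation at room temperature; progress as third-minus-first kinetic read difference.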
# JMJD2E inh: qHTS Assay for Inhibitors of Human Jumonji Domain Containing 2E (JMJD2E); JMJD2E catalytic domain, FDH-coupled NADH fluorescence (FDH is formaldehyde dehydrogenase); AID 2147, 2009; 1.6% of 230,000 active; Potency, µM (doses to about 57.1 µM), without a hit: at the top dose activity change, negative = inhibition, actives largely listed as inhibitors; active = well fitted inhibition curve with a large enough effect, not every such curve was filed as active; inconclusive = small, poorly fitted or top-dose-only effect, or another doubt; inactive = no such curve, though single readings can be large or run the other way;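 note: 0% = wells with enzyme and -100% = buffer wells without enzyme; nearly all actives have a fitted effect of over 50% in size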
# BLM inh: qHTS Assay for Inhibitors of Bloom's syndrome helicase (BLM); RecQ-like DNA helicase BLM (Homo sapiens), P54132; recombinant BLM DNA unwinding, fluorescence dequenching; Potency, µM (series often up to 56.1 µM), for the others: at the top dose activity change, negative = inhibition, most hits filed as inhibitors; 0.2% of 350,000 active; AID 2528, 2010;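 note: plate controls were vehicle for no effect and no enzyme for full effect; nearly all actives have a fitted effect of over 35% in size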
# L3MBTL1 block: qHTS Assay for the Inhibitors of L3MBTL1; AlphaScreen L3MBTL1–H3K9me1 peptide binding; Potency, µM (highest dose often 57.1 µM), inactives show at the top dose activity, negative = inhibition, hits mostly inhibitors; 0.66% of 230,000 active; note: nearly all actives have a fitted effect of over 60% in size
#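 AlphaScreen proximity signal between nickel-chelate acceptor and streptavidin donor beads (final 10 ug/mL) reports binding of 50 nM L3MBTL1 to 75 nM biotin-H3 K9me1 peptide; complex incubated with compounds 30 min at room temperature; cefsulodin titration as control.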
# RECQ1 inh: qHTS Assay for Inhibitors of RecQ-Like Dna Helicase 1 (RECQ1). ATP-dependent DNA helicase Q1 (Homo sapiens), P46063. RECQ1 DNA unwinding, red fluorescence kinetic read. Potency, µM (titrated, usually from 57.3 µM), for the others: at the highest dose activity, negative = inhibition, usual class: inhibitors. 0.54% of 240,000 active. AID 2549, 2010;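 note: plate controls were vehicle for no effect and no enzyme for full effect; nearly all actives have a fitted effect of over 30% in size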
# Target sequence (P46063 whole entry, looked up): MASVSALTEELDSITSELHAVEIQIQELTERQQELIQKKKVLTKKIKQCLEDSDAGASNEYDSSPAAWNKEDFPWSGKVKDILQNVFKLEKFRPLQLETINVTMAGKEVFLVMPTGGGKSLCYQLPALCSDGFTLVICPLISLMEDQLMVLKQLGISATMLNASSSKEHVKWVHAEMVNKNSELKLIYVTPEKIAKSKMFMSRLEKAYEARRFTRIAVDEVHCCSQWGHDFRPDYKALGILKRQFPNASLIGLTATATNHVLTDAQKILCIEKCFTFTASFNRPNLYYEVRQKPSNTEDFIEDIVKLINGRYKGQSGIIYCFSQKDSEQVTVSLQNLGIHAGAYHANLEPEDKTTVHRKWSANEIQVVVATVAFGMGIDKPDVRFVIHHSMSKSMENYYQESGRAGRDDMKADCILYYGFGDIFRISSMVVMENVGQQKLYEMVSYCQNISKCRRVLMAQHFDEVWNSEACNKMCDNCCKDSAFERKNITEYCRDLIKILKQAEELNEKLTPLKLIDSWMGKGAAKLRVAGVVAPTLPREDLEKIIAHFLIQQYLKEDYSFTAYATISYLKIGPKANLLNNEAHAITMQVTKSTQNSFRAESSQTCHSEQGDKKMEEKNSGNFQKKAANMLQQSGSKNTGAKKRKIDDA
#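 RECQ1T1 50 nM; forked duplex (20 bp + 30-nt ss tails) 200 nM, ATP 2 mM final; pH 8.0, 2 mM MgCl2, 2.5 ug/ml poly(dI-dC); 15 min compound preincubation; discontinuous kinetic read over 2 h at RT.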
# TDP1 inh: qHTS Assay for Inhibitors of Tyrosyl-DNA Phosphodiesterase (TDP1); Potency, µM (top dose mostly 130 µM), inactives show at the top dose activity change, negative = inhibition, hits mostly inhibitors; recombinant TDP1, AlphaScreen DNA substrate cleavage; Tyrosyl-DNA phosphodiesterase 1 (Homo sapiens), Q9NUW8; AID 485290, 2010; 0.28% of 350,000 active; note: nearly all actives have a fitted effect of over 40% in size
#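 E. coli-derived human Tdp1, 1 nM final. Cpd preinc 15 min RT; substrate 15 nM final, 5 min RT; AS bead mix 10 ug/ml final, 10 min RT. Signal loss = tyrosine-FITC cleavage. No-enzyme wells = max signal.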
# * marks the source's active call; other numbers are inactive results; i = inactive; ? = inconclusive; nt = not tested or not shown; ! = not active in a repeat; [ ] = remark or other dose. The entries come from a sample that favours hits as a whole. Unless noted, calls come from the whole dose curve; as a rule, active = well fitted curve in the direction sought with a large enough effect; inconclusive = small, poorly fitted or top-dose-only effect, or another doubt; inactive = no such curve, though single readings can be large; an effect the other way counts as inactive or inconclusive. Unless noted, % is set by controls: 0 for no effect and ±100 for the full control effect; potency is the fitted concentration of half-maximal effect.
SMILES,APE1 inh,JMJD2E inh,BLM inh,L3MBTL1 block,RECQ1 inh,TDP1 inh
O=C1S/C(=C\C=C\c2ccco2)C(=O)N1c1ccc(O)cc1,9%,1%,25µM*,16µM*,4%,0%
CC1CCN(c2nc3c(S(=O)(=O)c4cccc(Cl)c4)nnn3c3ccsc23)CC1,nt,nt,-9%,nt,nt,3%
CSc1ccc(/C=N/N2CCN(Cc3ccccc3)CC2)cc1,3%,11µM*,-8%,-13%,2%,-13%
COC(=O)c1ccccc1S(=O)(=O)Nc1cc(=O)c2ccccc2[nH]1,nt,nt,nt,nt,nt,2%
CCCCON1C(=O)c2cccc3cccc(c23)C1=O,14%,nt,1%,-4%,nt,35µM*
CCCSCCCNC(=O)C1CCN(C(=O)c2cnn(-c3ccccc3)c2-n2cccc2)CC1,nt,nt,-2%,nt,nt,8%
CC1=C(/C=C/C(C)=C/C=C/C(C)=C/C(=O)Nc2ccc(O)cc2)C(C)(C)CCC1,-2%,20µM*!,-19%,-4%,-5%,15%[56.1 µM]
O=C(Nc1ccccc1)c1ccc(S(=O)(=O)NCc2ccco2)cc1,-3%,3%,-1%,9%[11.4 µM],-1%,2%
C/C(=N\NC(=O)c1cc(O)cc(O)c1)c1ccc(NC(=O)Cc2ccccc2)cc1,1.3µM*,nt,-26%,nt,nt,1.8µM*
CCOc1ccc(/C=C2/SC(=S)N(C(C(=O)O)c3ccccc3)C2=O)cc1OCC (stereo not given),3%,?,-7%,nt,22µM*,10%
CC(C)(C)n1ncc2c(=O)n(Cc3ccc(C#N)cc3)cnc21,2%,nt,nt,nt,nt,nt
Cc1ccc(C)c(NC(=O)CN2CCSc3ccc(S(=O)(=O)N4CCCC4)cc32)c1,nt,nt,-1%,nt,nt,5%
CNC(=O)c1ccc2nc(-c3ccco3)c(-c3ccco3)nc2c1,nt,nt,nt,nt,nt,11µM*
O=C(c1ccc2c(=O)n(CCc3ccccc3)c(=O)[nH]c2c1)N1CCN(c2ccc(Cl)cc2)CC1,nt,nt,0%,nt,nt,3%
O=[N+]([O-])c1cc2oc3c(c2c(C=NCc2ccccc2)c1O)CCCC3,-1%,-9%,-15%,1%,1%,8%
CCc1nnc(NC(=O)C2CC(=O)N(C3CCCCC3)C2)s1 (stereo not given),-3%,nt,2%,nt,nt,22µM*
COc1ccc(CN(CCC(c2ccc(F)cc2)C2CCOC(C)(C)C2)C(=O)c2ccco2)cc1 (stereo not given),10%,-22%,-7%,-7%,25µM*,-3%
O=C(Nc1ccccc1C(=O)OCc1cc(=O)n2ccsc2n1)c1ccccc1Cl,nt,nt,-3%,nt,nt,-4%
O=C(/C=C/c1ccc(O)cc1)c1ccc(NC2=C(N3CCCCC3)C(=O)c3ccccc3C2=O)cc1,-7%,18µM*,1%,?,?,11%
Cc1cc(=O)n(C)c(=O)n1CCCCCCOc1cccc([N+](=O)[O-])c1,2%,-3%,-2%,-13%,3%,0%
Cc1ccc(CN(C)C(=O)c2ccccc2NC(=O)c2ccccc2)o1,5%,nt,nt,-4%,nt,2%
CSc1ccc(/C=N/NC(=O)c2ccc(C)c(C)c2)cc1,6%,-3%,28µM*,-13%,1%,-5%
CCCCNc1nc(C)nc2c1nc(-c1ccccc1)n2CC1CCCN1CC (stereo not given),?,?,-9%,nt,0%,6%
COC(=O)/C=C/C(=O)Nc1ccc(O)c(Cl)c1,4%,-4%,3%,-11%,-2%,-1%
CC(C)NC(=S)N/N=C/c1cc(Br)ccc1O,1%,25µM*,-2%,?,-15%,11%
SMILES,APE1 inh,JMJD2E inh,BLM inh,L3MBTL1 block,RECQ1 inh,TDP1 inh
O=C(COc1ccc(Cl)cc1Cl)NC(=O)c1ccccc1,23%,nt,-1%,nt,nt,2%
CC1(C)CC(=O)c2cc(C(=O)Nc3ccc(Br)cc3)c(=O)[nH]c2C1,nt,nt,-6%,nt,nt,1%
O=C(CCCOc1ccc(Cl)cc1Cl)Nc1ccncc1,28µM*,-1%,-1%,nt,-6%,1%
Cc1cc(C(=O)N/N=C/c2cc(N=Nc3ccccc3)ccc2O)n[nH]1,-7%,5µM*,3%,-17%,-7%,-1%
CC(C)(C)n1ncc2c(=O)n(Cc3cccc(Cl)c3Cl)cnc21,20%,nt,nt,nt,nt,nt
O=C1c2c(O)cc(O)cc2O[C@H](c2ccc(O)c(O)c2)[C@@H]1O,?,14µM*,-8%,nt,18µM*,-3%
O=S(=O)(c1ccc(NC(=S)N/N=C/c2ccc(O)c(O)c2)cc1)N1CCOCC1,13µM*,13µM*,-19%,?,?,6%
COc1cc(/C=C(\C#N)C(=O)N2CCOCC2)cc(Br)c1O,-5%,0%,-9%,-7%,10%,0%
Cc1cc(=O)n(CCc2ccccc2)c(O)c1C#N,-4%,11µM*,2%,-28%,-10%,8%
Cc1ccc2nc3c(cc(C(=O)NCc4ccco4)c(=N)n3C3CCCC3)c(=O)n2c1,40%,nt,4%,nt,nt,2%[0.0935 µM]
Cn1c(NCCCO)nc2c1c(=O)n(Cc1ccccc1F)c(=O)n2C,-1%,-1%,-2%,0%,-3%,6%
O=C(O)c1cccc(NC(=S)NC(=O)c2ccc(-c3ccc(Cl)cc3)o2)c1,-3%,?,-16%,nt,3%,nt
Oc1ccc(/C=N/N2CCN(C3c4ccccc4-c4ccccc43)CC2)cc1O,-1%,16µM*,-11%,-10%,-22%,11%
N[C@@H](C(=O)O)c1ccc(C(=O)O)c(C(=O)O)c1,-2%,-1%,3%,nt,5%,40µM*!
COC/C=C/C1=CC2=CC(=O)C(C)(OC(=O)c3cnc4ccccc4n3)C(=O)C2=CN1CCN1CCOCC1 (stereo not given),-6%[12.4 µM],13µM*!,-15%[12.4 µM],nt,12%[11.5 µM],4%[21 µM]
CNc1ccc(Br)cc(C(=O)/C=C/c2cccc(Cl)c2Cl)c1=O,-4%,-2%,-13%,?,-21%,-3%
Cc1cc(C(=O)N/N=C/c2cccc([N+](=O)[O-])c2O)n[nH]1,-1%,13µM*,3%,?,-2%,0%
CC(=O)Nc1ccc(NC(=O)c2cccc(-c3cc4ccccc4oc3=O)c2)cc1,19%,?,-1%,-29%,-16%,-1%
COc1ccccc1Nc1nc(-c2c(C)[nH]c3ccccc23)cs1,9%,28µM*,-1%,-8%,-12%,13%
Cc1cnc(C(=O)OCc2nc3ccsc3c(=O)[nH]2)cn1,-36%,nt,nt,?,nt,14µM*
Cc1cc(/C=N/NC(=O)C(=O)NCc2ccccn2)c(C)n1-c1cccc(Br)c1,-1%,-13%,-5%,-27%,-26%,7%
